Reference: PubChem BioAssay (NCATS)
Records with an inconclusive call do not appear. The source made the active and inactive calls. Calls follow the shape of the dose curve; as a rule, active = well fitted cell-killing curve with a large enough effect; inconclusive = small, poorly fitted or top-dose-only effect, or effect the other way; inactive = flat fitted curve, though single readings scatter.

Columns and labels:
Assay in all cases: Primary qHTS to identify gynecologic anti-cancer compounds using libraries of approved drugs and bioactive compounds (AID 1345084); also: nearly all actives have a fitted effect of over 55% in size
CAOV3 = settings: Gynecologic cancer cell panel viability, ATPlite luminescence, 48 h; series mostly up to 57.5 µM
Procedure, shortened: (§1)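 ATP-based viability (ATPlite), 1,000 cells/well, 16 h pre-incubation, 48 h compound at 37 C, 5% CO2, 15 min RT before read.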

CASKI = settings: Gynecologic cancer cell panel viability, ATPlite luminescence, 48 h; series mostly up to 57.5 µM
Procedure, shortened: as §1

Es-2 = settings: Gynecologic cancer cell panel viability, ATPlite luminescence, 48 h; series mostly up to 57.5 µM
Procedure, shortened: as §1

HeLa = settings: Gynecologic cancer cell panel viability, ATPlite luminescence, 48 h; series mostly up to 57.5 µM
Procedure, shortened: as §1

Hek293T = settings: Gynecologic cancer cell panel viability, ATPlite luminescence, 48 h, control line for the selectivity index; series mostly up to 57.5 µM
Procedure, shortened: as §1

JEG-3 = settings: Gynecologic cancer cell panel viability, ATPlite luminescence, 48 h; series mostly up to 57.5 µM
Procedure, shortened: as §1

OV90 = settings: Gynecologic cancer cell panel viability, ATPlite luminescence, 48 h; series mostly up to 57.5 µM
Procedure, shortened: as §1

PA-1 = settings: Gynecologic cancer cell panel viability, ATPlite luminescence, 48 h; series mostly up to 57.5 µM
Procedure, shortened: as §1

SKOV3 = settings: Gynecologic cancer cell panel viability, ATPlite luminescence, 48 h; series mostly up to 57.5 µM
Procedure, shortened: as §1

Tov-21-G = settings: Gynecologic cancer cell panel viability, ATPlite luminescence, 48 h; series mostly up to 57.5 µM
Procedure, shortened: as §1

Tov112D = settings: Gynecologic cancer cell panel viability, ATPlite luminescence, 48 h; series mostly up to 57.5 µM
Procedure, shortened: as §1
% is scaled to controls: 0 for no effect and ±100 for the full control effect.

CC1=C(C)C(=O)OC(C(C)(O)C2CCC3C4CC=C5CC(OC6OC(COC7OC(CO)C(O)C(O)C7O)C(O)C(O)C6O)CC(O)C5(C)C4CCC32C)C1 (stereo not given)
inactive: Potency (CAOV3) | Potency (CASKI) | Potency (Es-2) | Potency (HeLa) | Potency (Hek293T) | Potency (JEG-3) | Potency (OV90) | Potency (PA-1) | Potency (SKOV3) | Potency (Tov-21-G) | Potency (Tov112D)

NS(=O)(=O)NCCNc1nonc1C(=Nc1ccc(F)c(Br)c1)NO
inactive: Potency (CAOV3) | Potency (CASKI) | Potency (Es-2) | Potency (HeLa) | Potency (Hek293T) | Potency (JEG-3) | Potency (OV90) | Potency (PA-1) | Potency (SKOV3) | Potency (Tov-21-G) | Potency (Tov112D)

CC1=C2C(=O)C=C(CO)[C@@H]2[C@H]2OC(=O)[C@H](C)[C@@H]2[C@@H](O)C1
inactive: Potency (CAOV3) | Potency (CASKI) | Potency (Es-2) | Potency (HeLa) | Potency (Hek293T) | Potency (JEG-3) | Potency (OV90) | Potency (PA-1) | Potency (SKOV3) | Potency (Tov-21-G) | Potency (Tov112D)

COc1ccc(/C=C/C(=O)O[C@@H]2[C@@H](OC(C)=O)[C@@H](OC(C)=O)[C@H](O[C@H]3[C@@H]4C=CO[C@@H](O[C@@H]5O[C@H](CO)[C@@H](O)[C@H](O)[C@H]5O)[C@@H]4[C@@]4(CO)O[C@@H]34)O[C@H]2C)cc1O
inactive: Potency (CAOV3) | Potency (CASKI) | Potency (Es-2) | Potency (HeLa) | Potency (Hek293T) | Potency (JEG-3) | Potency (OV90) | Potency (PA-1) | Potency (SKOV3) | Potency (Tov-21-G) | Potency (Tov112D)

O=c1c2ccccc2nc2n1CCC2O (stereo not given)
inactive: Potency (CAOV3) | Potency (CASKI) | Potency (Es-2) | Potency (HeLa) | Potency (Hek293T) | Potency (JEG-3) | Potency (OV90) | Potency (PA-1) | Potency (SKOV3) | Potency (Tov-21-G) | Potency (Tov112D)

O=C(O)[C@H]1CCCC[C@H]1C(=O)N1CCc2ccccc2[C@H]1CN1C(=O)c2ccccc2C1=O
inactive: Potency (CAOV3) | Potency (CASKI) | Potency (Es-2) | Potency (HeLa) | Potency (Hek293T) | Potency (JEG-3) | Potency (OV90) | Potency (PA-1) | Potency (SKOV3) | Potency (Tov-21-G) | Potency (Tov112D)

C[C@@H]1C[C@H](O[C@@H]2O[C@H](CO[C@@H]3OC[C@](O)(CO)[C@H]3O)[C@@H](O)[C@H](O)[C@H]2O)CC(C)(C)[C@H]1/C=C/[C@@H](C)O
inactive: Potency (CAOV3) | Potency (CASKI) | Potency (Es-2) | Potency (HeLa) | Potency (Hek293T) | Potency (JEG-3) | Potency (OV90) | Potency (PA-1) | Potency (SKOV3) | Potency (Tov-21-G) | Potency (Tov112D)

C=C/C=C/[C@@H]1OC[C@H](/C=C/C=C/C)[C@H]1O
inactive: Potency (CAOV3) | Potency (CASKI) | Potency (Es-2) | Potency (HeLa) | Potency (Hek293T) | Potency (JEG-3) | Potency (OV90) | Potency (PA-1) | Potency (SKOV3) | Potency (Tov-21-G) | Potency (Tov112D)

CC1(C)CC2C(O)C3=C(CC(C)(O)C2C1)C(=O)OC3O (stereo not given)
inactive: Potency (CAOV3) | Potency (CASKI) | Potency (Es-2) | Potency (HeLa) | Potency (Hek293T) | Potency (JEG-3) | Potency (OV90) | Potency (PA-1) | Potency (SKOV3) | Potency (Tov-21-G) | Potency (Tov112D)

C=CC1(C)C=C2C(O)CC3C(C)(C(=O)O)CCCC3(C)C2CC1 (stereo not given)
inactive: Potency (CAOV3) | Potency (CASKI) | Potency (Es-2) | Potency (HeLa) | Potency (Hek293T) | Potency (JEG-3) | Potency (OV90) | Potency (PA-1) | Potency (SKOV3) | Potency (Tov-21-G) | Potency (Tov112D)

CC12CC34C=CC(=O)C(C)(CCC(=O)O)C3C(CC1C4)O2 (stereo not given)
inactive: Potency (CAOV3) | Potency (CASKI) | Potency (Es-2) | Potency (HeLa) | Potency (Hek293T) | Potency (JEG-3) | Potency (OV90) | Potency (PA-1) | Potency (SKOV3) | Potency (Tov-21-G) | Potency (Tov112D)

C[C@@H]1CC[C@]2(C(=O)O)CC[C@]3(C(=O)O)C(=CCC4[C@@]5(C)CC[C@H](O[C@@H]6O[C@@H](C)[C@H](O[C@@H]7O[C@H](CO)[C@@H](O)[C@H](O)[C@H]7O)[C@@H](O)[C@H]6O)C(C)(C)C5CC[C@]43C)C2[C@H]1C (stereo not given in full)
inactive: Potency (CAOV3) | Potency (CASKI) | Potency (Es-2) | Potency (HeLa) | Potency (Hek293T) | Potency (JEG-3) | Potency (OV90) | Potency (PA-1) | Potency (SKOV3) | Potency (Tov-21-G) | Potency (Tov112D)

CN1C(=O)c2ccccc2NC(=O)[C@]12O[C@@H]2c1cccc(O)c1
inactive: Potency (CAOV3) | Potency (CASKI) | Potency (Es-2) | Potency (HeLa) | Potency (Hek293T) | Potency (JEG-3) | Potency (OV90) | Potency (PA-1) | Potency (SKOV3) | Potency (Tov-21-G) | Potency (Tov112D)

C[C@@H]1O[C@@H](O[C@H]2[C@H](O[C@H]3[C@H](O[C@H]4CC[C@@]5(CO)C(CC[C@]6(C)C5CC=C5C7CC(C)(C)C[C@@H](O)[C@]7(C)CC[C@]56C)C4(C)C)O[C@H](C(=O)O)[C@@H](O)[C@@H]3O)OC[C@@H](O)[C@@H]2O)[C@H](O)[C@H](O)[C@H]1O (stereo not given in full)
inactive: activity change, negative = cytotoxicity (CAOV3) 7.01% [at 11.6 µM] | activity change, negative = cytotoxicity (CASKI) 6.9% [at 11.6 µM] | activity change, negative = cytotoxicity (Es-2) -4.17% [at 11.6 µM] | activity change, negative = cytotoxicity (HeLa) -12.2% [at 11.6 µM] | activity change, negative = cytotoxicity (Hek293T) -3.07% [at 11.6 µM] | activity change, negative = cytotoxicity (JEG-3) -1.11% [at 11.6 µM] | activity change, negative = cytotoxicity (OV90) -1.83% [at 11.6 µM] | activity change, negative = cytotoxicity (PA-1) 6.18% [at 11.6 µM] | activity change, negative = cytotoxicity (SKOV3) 0.621% [at 11.6 µM] | activity change, negative = cytotoxicity (Tov-21-G) 0.307% [at 11.6 µM] | activity change, negative = cytotoxicity (Tov112D) -0.127% [at 11.6 µM]

CC1=CC(=O)OC(C)(CC(C)(O)C(=O)O)C1 (stereo not given)
inactive: Potency (CAOV3) | Potency (CASKI) | Potency (Es-2) | Potency (HeLa) | Potency (Hek293T) | Potency (JEG-3) | Potency (OV90) | Potency (PA-1) | Potency (SKOV3) | Potency (Tov-21-G) | Potency (Tov112D)
